Only some compounds are listed: those with a hit (about 21% of all), similar ones and a draw of the others.
DT40 TDP1 no CPT – qHTS for Inhibitors of human tyrosyl-DNA phosphodiesterase 1 (TDP1): qHTS in cells in absence of CPT; Potency, µM (top dose mostly 46.2 µM), for the others: at the top dose activity change, negative = growth inhibition, hits mostly inhibitors; DT40 Tdp1-/- hTDP1 cells, no CPT, ATP luminescence, 48 h; actives 15% (n = 420,000); also: potency is read from the fitted curve at half-maximal effect; % is scaled to controls: 0 for no effect and ±100 for the full control effect; nearly all actives have a fitted effect of over 55% in size
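Readout: luminescence from CellTiter-Glo after 30 min in the dark at RT. Cells: DT40 Tdp1-/- with stable hTDP1, 400/well. Exposure: compounds alone, ≥48 hr, 37 °C.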
ClpP mod – qHTS Assay for Activators of ClpP. actives 1.9% (n = 340,000). purified B. subtilis ClpP, FRET peptide cleavage, 20 min. Potency, µM (doses to about 57.5 µM), inactives show top-dose activity change, negative = active. ATP-dependent Clp protease proteolytic subunit (Bacillus subtilis (strain 168)), P80244; active = well fitted falling curve with a large enough effect; inconclusive = small, poorly fitted or top-dose-only effect; inactive = no such curve, though single readings can be large or run the other way; also: potency is read from the fitted curve at half-maximal effect; the source files actives as falling curves though it sought activators and does not explain the sign; nearly all actives have a fitted effect of over 65% in size
Target sequence (P80244 whole entry, looked up): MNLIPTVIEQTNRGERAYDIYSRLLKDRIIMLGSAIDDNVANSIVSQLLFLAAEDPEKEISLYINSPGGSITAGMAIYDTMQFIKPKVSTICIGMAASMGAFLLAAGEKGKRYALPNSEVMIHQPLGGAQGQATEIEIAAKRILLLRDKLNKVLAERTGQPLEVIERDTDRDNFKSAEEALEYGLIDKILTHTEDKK
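Purified B. subtilis ClpP, 10 microg/mL final in Tris/HCl pH8 with KCl, BSA, glycerol and Tween-20, cleaved an Abz/nitrotyrosine-quenched decapeptide. Fluorescence (ex 320, em 430) was read at 0 and 20 min at room temperature. Delta was normalized to 5.8 microM ADEP and DMSO/no-enzyme controls.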
DT40 TDP1 CPT – qHTS for Inhibitors of human tyrosyl-DNA phosphodiesterase 1 (TDP1): qHTS in cells in presence of CPT. chicken DT40 Tdp1-/-;hTDP1 cells + 20 nM CPT, ATP luminescence, 48 h. actives 12% (n = 420,000). Potency, µM (doses to about 46.2 µM), for the others: at the top dose activity change, negative = growth inhibition, most hits filed as inhibitors; also: potency is read from the fitted curve at half-maximal effect; % is scaled to controls: 0 for no effect and ±100 for the full control effect; nearly all actives have a fitted effect of over 55% in size
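Chicken DT40 Tdp1-/- cells complemented with human TDP1, 400 cells/well, exposed to compounds plus 20 nM camptothecin for at least 48 h at 37 C; viability read as ATP content by CellTiter-Glo luminescence.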
IL-1B inflam inh – qHTS for Inhibitors of Inflammasome Signaling: IL-1-beta AlphaLISA Primary Screen; activity change, % at 57.5 µM; THP-1 LPS/ATP IL-1B secretion, AlphaLISA, 16 h; stronger effect = lower value; AID 743279, 2014; actives 4.7% (n = 360,000); in the data active = activity change below about -50%; inconclusive = mostly about -30% to -49%; also: % is scaled to controls: 0 for no effect and ±100 for the full control effect
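Secreted IL-1B measured by AlphaLISA bead assay after 16 h compound exposure of THP-1 cells; compounds (final up to 57.5 uM) added 1 h before LPS (250 ng/mL) and ATP (1.25 mM) stimulation; lower signal means less secretion.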
D3 ag – qHTS of D3 Dopamine Receptor Agonist: qHTS | AID 652048, 2013 | D3R DiscoveRx beta-arrestin cells, luminescence, 90 min | max activation, % | D(3) dopamine receptor (Homo sapiens), P35462 | actives 0.58% (n = 410,000); in the data active = max activation above about 30%; also: 0% is about no effect
Target sequence (P35462 whole entry, looked up): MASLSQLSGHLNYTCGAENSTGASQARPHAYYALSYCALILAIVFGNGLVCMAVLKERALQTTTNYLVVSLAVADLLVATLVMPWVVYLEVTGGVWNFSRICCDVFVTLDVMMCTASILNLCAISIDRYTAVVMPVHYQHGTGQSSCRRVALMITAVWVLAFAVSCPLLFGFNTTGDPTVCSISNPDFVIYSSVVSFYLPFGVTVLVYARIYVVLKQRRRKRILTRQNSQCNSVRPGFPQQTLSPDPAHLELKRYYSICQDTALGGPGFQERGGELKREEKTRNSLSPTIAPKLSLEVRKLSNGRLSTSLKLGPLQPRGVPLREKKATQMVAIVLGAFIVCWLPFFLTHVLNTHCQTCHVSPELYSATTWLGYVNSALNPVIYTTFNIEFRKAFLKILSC
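Cells at 1500/well, incubated overnight, then treated with pinned compounds (dopamine as control) for 90 min at 37 degrees C. DiscoveRx reagent added for 30 - 60 minutes at room temperature; luminescence read.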
D3 antag – qHTS of D3 Dopamine Receptor Antagonist: qHTS | max response, negative = inhibition, % | D(3) dopamine receptor (Homo sapiens), P35462 | D3R cells, DiscoveRx beta-arrestin luminescence, antagonist mode; stronger effect = lower value | actives 2.5% (n = 360,000); in the data active = max response below about -50%; inconclusive = no clear call, values can overlap the other calls; also: % is scaled to controls: 0 for no effect and ±100 for the full control effect
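Cells expressing the human receptor were seeded at 1500 cells/well, incubated overnight at 37 degrees C in 5% CO2, then exposed to library compounds with dopamine controls for 90 minutes at 37 degrees C before luminescent detection.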
An asterisk follows results filed as active; ? = inconclusive; nt = no result given; [ ] = dose if it differs, or a comment. Unless noted, calls follow the shape of the dose curve; as a rule, active = well fitted inhibition curve with a large enough effect; inconclusive = small, poorly fitted or top-dose-only effect; inactive = flat fitted curve, though single readings scatter.

SMILES	DT40 TDP1 no CPT	ClpP mod	DT40 TDP1 CPT	IL-1B inflam inh	D3 ag	D3 antag
Cc1cc(C)c(NS(=O)(=O)c2cc(-c3onc(C)c3C)ccc2C)c(C)c1	8.2µM*	1%	13µM*	nt	-8	nt
CC1CCCCN1C(=O)CSc1nnc(-c2cccnc2)o1 (configuration not stated)	-9%	nt	8%	10	5	-12
Cc1ccc(NC(=O)CCC(=O)N2CCSc3ccccc32)cc1	?	1%	16µM*	nt	-23	nt
O=C1CC(N2CCC(O)CC2)C(=O)N1c1ccc(Br)cc1 (configuration not stated)	?	-5%	?	0	3	?
Nc1nc2ccccc2nc1N1CCCC1	-9%	-7%	-27%	-11	-2	-6
COC(=O)c1c(NC(=O)Cc2coc3ccc(C(C)C)cc23)sc2c1CCC2	?	-17%	?	nt	-7	nt
O=C(CCN1CCCCC1)c1ccc2c(c1)OCO2	10µM*	-8%	7.3µM*	-19	-12	-65*
Cc1occc1-c1nnc(SCC(=O)NCCc2ccccc2)n1Cc1ccccc1	21µM*	-1%	?	?	1	?
CCc1ccccc1NC(=O)N1CCc2cc(OC)c(OC)cc2C1CC(=O)OC (configuration not stated)	18µM*	-28%	?	nt	-15	nt
COc1ccccc1/C=N/NC(=O)CSc1ccc2ccccc2n1	?	nt	?	42	-5	-13
COc1ccc(-c2ccnc(-n3ncc(C(=O)NC(C)(C)CO)c3C3CC3)n2)cc1F	-5%	nt	14%[9.04 µM]	nt	nt	nt
COc1ccc(Nc2nc(-c3cccs3)cs2)c(OC)c1	-1%	-1%	-16%	-21	-5	-51*
O=Cc1nccc2ccccc12	6.5µM*	-3%	9.2µM*	-7	5	0
CC1(Cc2cccc(C(N)=O)c2)C(=O)Nc2c(Cl)cccc21 (configuration not stated)	2%	-6%	-1%	12	7	27
O=C(Nc1ccc(F)cc1)Nc1cc(OCC(F)(F)F)cc(OCC(F)(F)F)c1	4.6µM*	-1%	2.6µM*	-61*	6	10
COc1ccc(S(=O)(=O)N(C)C[C@H]2OCc3cnnn3CCCC(=O)N([C@H](C)CO)C[C@@H]2C)cc1	-24%	0%	-7%	-6	-7	-6
N/C(=N\c1nc2ccccc2o1)NC(=O)c1ccccc1F	?	-1%	-1%	6	0	7
CCOC(=O)c1ccc(NC(=O)CSc2nccn2-c2cc(C)cc(C)c2)cc1	18µM*	-1%	23µM*	nt	-13	nt
COc1ccc(-c2cc(C(=O)Oc3ccc(C#N)cc3)no2)cc1	-20%	-21%	4%	nt	4	nt
Cc1ccc(Cl)cc1N1CCN(S(=O)(=O)c2c(C)[nH]c(C)c2C(=O)N2CCCC2)CC1	?	0%	?	-15	-5	?
CC(=O)c1ccc(C(=O)N(Cc2cccnc2)c2nc3c(Cl)cccc3s2)cc1	?	-11%	26µM*	nt	3	nt
CCCN(CC(=O)Nc1ccccc1C)C(=O)c1ccc(N2CCCCC2)c([N+](=O)[O-])c1	?	1%	-5%	-2	5	0
CCOC(=O)Cn1c(=O)c2c(nc3n2CCN3c2ccc(CC)cc2)n(C)c1=O	-19%	-6%	-1%	nt	-6	nt
COc1ccc(CN(C(=S)Nc2ccccc2)C2CC(=O)N(c3ccc(F)cc3)C2=O)cc1 (configuration not stated)	?	-21%	?	9	-6	-13
CCc1ccccc1NC(=O)Nc1ccc2c(c1)OCO2	13%	0%	-11%	10	1	-11
SMILES	DT40 TDP1 no CPT	ClpP mod	DT40 TDP1 CPT	IL-1B inflam inh	D3 ag	D3 antag
O=C(NCCc1c[nH]c2ccc(Cl)cc12)c1cccnc1	21µM*	2%	?	-1	-2	6
Cc1ccc(S(=O)(=O)N2CCOCC2)cc1NC(=O)CN(C)CC(=O)Nc1cccc(F)c1	21µM*	0%	?	-16	-5	-12
COc1ccc(/C=C/C(=O)c2c(C)nc3ccccn23)cc1	-9%	0%	-12%	-5	38*	16
CCOc1ccc(S(=O)(=O)NCCC(=O)N2CC=C(c3ccccc3)CC2)cc1	12µM*	0%	?	-11	27	9
CC(CCc1ccccc1)NC(=O)CSc1n[nH]c(-c2ccccc2Cl)n1 (configuration not stated)	?	2%	?	nt	-4	nt
COc1ccc(NC(=O)c2ccc(COc3ccccc3OC)o2)cc1OC	23µM*	0%	15µM*	-2	0	27
Cc1ccc(NC(=O)CN2CCC(C(=O)c3ccc(F)cc3)CC2)cc1	?	-1%	?	?	-10	-69*
CCN(CC(=O)Nc1ccc(N2CCOCC2)cc1)C(=O)COc1ccccc1OC	-2%	nt	8%	0	1	-19
Cc1cc(SCC(=O)Nc2ccccc2)n2ncc(-c3ccccc3)c2n1	-56%	1%	?	-55*	-7	5
Cc1ccc(Cn2cccc(NC(=O)NCc3ccccc3)c2=O)cc1	-4%	32µM*	0%	46	12	12
CCOc1cccc(C(=O)Nc2ccc(NC(=O)c3ccccc3)c(C)c2)c1	?	nt	?	-22	-2	5
Cc1noc(C)c1-c1cc(Nc2ccc(F)cc2)ncn1	-18%	nt	-28%	nt	nt	nt
Cc1ccc(C)c(N2CCN(C(=O)CCC(=O)Nc3ccc4nc(N5CCCCC5)cc(C)c4c3)CC2)c1	12µM*	4%	12µM*	nt	0	nt
O=[N+]([O-])c1ccccc1N/N=C\c1ccccc1Cl	-16%	-1%	-17%	-3	0	8
COc1ccc(CCN(C)CCCN2CC(c3ccccc3)CC2=O)cc1OC (configuration not stated)	6%	1%	-25%	-6	-17	?

Screening data (PubChem BioAssay)
